Test results taken from ChEMBL document CHEMBL3988442, “University of Dundee, Small-Polar-MMV Screening Library” (2021).
The whole screen tested about 48,000 compounds, of which about 13,000 (27%) showed an effect of 50% or more. The list shows a part of the results.

Test system: Wolbachia pipientis
Assay: Anti-Wolbachia Cell-Based Screen
Format: functional
Parameters: scale not given: in the data most compounds retested in dose-response had high values
Conditions: 5 µM

Structure (SMILES)	Percent Effect [%]
CCN1CCC2(C=C(C(=O)N(C)C)c3ccccc32)CC1.O=C(O)C(F)(F)F	130.6
CC(C)c1nn(C)c(N(C)C)c1CNC(C)c1ccccc1F (configuration not stated)	86.76
COCc1cc(NCc2cc(F)ccc2F)n2nccc2n1	7.154
Cc1c(F)cc(C(=O)O)cc1S(=O)(=O)Nc1cccc(C(F)F)c1	-21.42
COCCN(Cc1ccc(F)cc1Cl)C(=O)c1cnn(C)c1C	-5.759
CCNc1ncc(C(=O)NC2CCOCC2)cn1	-0.8414
CNC(=O)CNC(=O)Nc1ccc(F)c(Br)c1	3.521
CC(C)(C)n1ncc(NCc2ccccc2)c(Cl)c1=O	-16.67
CC(C)[C@@H]1CN(c2ccc(C(F)(F)F)cn2)C[C@H]1NS(C)(=O)=O	-16.11
CC(C)CCC(C)NC(=O)Nc1ccccn1 (configuration not stated)	3.296
CCOCC1CN(Cc2cnn(C)c2)Cc2ncn(CC3CC3)c21 (configuration not stated)	-8.097
Cc1cccc(CN2CCC3(CCCN(C(=O)c4ccoc4)C3)C2=O)n1.O=C(O)C(F)(F)F (configuration not stated)	1.474
O=C(c1ccc[nH]1)N1CCOC2(COCCN(c3cncnc3)C2)C1 (configuration not stated)	-9.951
CCn1cc(CN2CCCN(C(=O)c3ccccc3OC)CC2)cn1	106.4
Cc1cc2cc(C(=O)N[C@@H]3CC[C@@H](N4CCNC(=O)C4)[C@@H]3O)ccc2o1	121.8
Cc1ccc([C@@H]2CN(C(=O)c3cc(C)no3)C[C@H]2NC(=O)C2CC2)cc1	-6.322
Cc1ccc2nc(CN3CCCCC3CCN3CCOCC3)cn2c1 (configuration not stated)	98.48
CCC1CN(CC(=O)NCCC#N)CCO1 (configuration not stated)	-6.003
CCN1CC(CN2CCOCC2)Oc2ncccc2C1=O (configuration not stated)	121.1

Structure (SMILES)	Percent Effect [%]
COCC1c2nnn(CC3CC3)c2CCN1C(=O)c1cccn1C (configuration not stated)	-3.461
Cl.Cn1cc(CN2CCN(CC3(c4ccccc4)CC3)CC2)cn1	82.02
CCc1nc2n(n1)CC(NCc1nc(-c3cccnc3)no1)CC2 (configuration not stated)	-12.29
COc1ccccc1C1CNCCN1C(=O)c1ccc(F)cc1 (configuration not stated)	170.1
Cn1nc(CNC(=O)c2ccc3c(c2)OCO3)c2c1CCOC2	123.8
CCn1c(CC2CCN(C(=O)c3cc(C(C)C)nn3C)CC2)n[nH]c1=O	0.9199
Cc1cc(NCC(=O)N(C)C(C)c2cccs2)c(C(N)=O)cc1F (configuration not stated)	-3.325
O=C(NC1CC1)[C@@H]1CCO[C@@H]2CCN(C3CCCC3)C[C@H]21	-4.337
Cn1cc(CN2CCCC3(CCCN3S(C)(=O)=O)C2)cn1.O=C(O)C(F)(F)F (configuration not stated)	1.436
CC(C)c1ccc(O)c(C(=O)NCc2nncn2C)c1	-11.21
COCc1noc(CN2CCC3(CC2)[C@H](O)C[C@@H]3OC)n1	101.4
CC[C@@]1(O)CCN(C(=O)CN(C)Cc2ccc(F)cc2)C[C@H]1O	-15.44
CNC(=O)[C@H]1C[C@@H]2CN(C(=O)Nc3ccc(F)cc3)C[C@H]1O2	-4.608
Cc1nccn1C1CCCN(C(=O)c2ccc3c(c2)COC3)C1 (configuration not stated)	0.6755
COc1ccc(OCCNCCn2cccn2)cc1	-1.614
Cc1ccc(N(C)S(=O)(=O)c2cc(C(=O)O)cs2)c(C)c1	115
CN1CC(Oc2ccccc2)=NC(SCC(=O)Nc2ccc(Cl)cc2)=N1	11.53
CN(C(=O)Nc1cccc(C#N)c1)C1CCN(c2ccccn2)CC1	-13.99
CC(C)(C)n1cc(CNC2CCN(C(=O)c3ccco3)CC2)cn1	-4.791

Structure (SMILES)	Percent Effect [%]
Cc1ccc(-c2nnc(CN3CCc4cnc(C)nc4C3)o2)cc1	-1.089
Cc1ccccc1C(=O)N1CC[C@H](O)[C@@H](N2CCOCC2)CC1	126.5
COc1c(NC(=O)N(C)CCOc2ccc(F)cc2)c(C)nn1C	-9.317
Cc1nc(C)n(CC2CCCCN2CCCS(N)(=O)=O)n1 (configuration not stated)	-48.39
Cc1cc(CN2CCCC2c2noc(C(C)C)n2)on1 (configuration not stated)	98.26
Cl.O=C(c1ccnc(C2CCNCC2)c1)N1CCCC1	87.63
CC(C)NS(=O)(=O)c1cc(C(=O)O)cc(-c2ccc(CN(C)C)cc2)c1	-14.22
CC(=O)N1CCC[C@H]1C(=O)N(C)CCCOc1ccccc1	16.69
Cc1cc(C(=O)N(C)CCCn2cccn2)nc(N)n1	99.09
Cc1cc(F)ccc1C(=O)N1C[C@@H]2COC[C@]2(CN(C)C)C1.O=C(O)C(F)(F)F	-5.19
COCCN(C)CC(=O)N1C[C@@H](NC(C)=O)[C@H](c2ccc(OC)cc2)C1	3.177
Cc1c(C2=NS(=O)(=O)N(C)C(C(=O)Nc3ccc(Br)cc3)=C2)cnn1C	158.8
Cc1cc(C[C@@H]2COC[C@H]2NCc2ccc(Br)s2)on1.O=C(O)CC(O)(CC(=O)O)C(=O)O	-4.105
CCN1CCCC1(C)c1nc(C)cc(N)n1 (configuration not stated)	113.3
COCCO[C@H]1CCN(Cc2cccnc2)[C@H]1Cc1cccnc1.O=C(O)C(F)(F)F.O=C(O)C(F)(F)F.O=C(O)C(F)(F)F	107.4
CC(C)c1cc(C(=O)NCCn2nc3ccccn3c2=O)n[nH]1	7.227
CC1(C)COCCN1C(=O)CCc1nc(-c2ccccn2)no1	-0.8567
Cc1noc([C@@H](C)NCc2ccc(F)cc2)c1C(=O)O.Cl	-4.042
COc1cccc(CN2CCC3(CCN(C(=O)C4CC=CC4)CC3)C2)c1.O=C(O)C(F)(F)F	2.015
